Holding throughout (experiment): qHTS profiling for inhibitors of Plasmodium falciparum proliferation (AID 504749); note: nearly all actives have a fitted effect of over 60% in size
Common to all, as to details: P. falciparum in erythrocytes, SYBR Green DNA, 72 h; series mostly up to 28.7 µM

One assay relates to C2A. In short, it runs like this: (§1)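 Each compound contacts P. falciparum-infected red blood cells for 72 h at 37 C; lysis buffer (Tris, EDTA, saponin, Triton X, SYBR Green I) is added and fluorescence measured next morning; values normalized to controls.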
For another assay, the system named is CP192. A digest of the protocol: as §1
For a further assay, the system named is CP194. A digest of the protocol:
as §1

The next assay has as its system CP201. A digest of the protocol: as §1
A further assay deals with CP203. A digest of the protocol: as §1
In another assay the test system is CP211. In short, it runs like this: as §1
A further assay concerns ATS95. In short, it runs like this: as §1
In the next assay the test system is CP191. A digest of the protocol: as §1
The test system of another assay is ATS189. A digest of the protocol:
as §1

The test system of a further assay is CP185. A digest of the protocol: as §1

Results filed as inconclusive are left out. The source made the active and inactive calls. Calls come from the whole dose curve; as a rule, active = well fitted inhibition curve with a large enough effect; inconclusive = small, poorly fitted or top-dose-only effect; inactive = flat fitted curve, though single readings scatter.
Potency is the fitted concentration of half-maximal effect.

Consider `COCC(=O)N(c1c(C)cccc1C)C(C)C(=O)OC` (stereo not drawn), for which the Potency result in the assay on C2A, in the assay with CP192, in the assay with CP194, in the assay on CP201, in the assay on CP203 and with CP211 was “inactive” in each case.

In the case of `N#Cc1nn(-c2c(Cl)cc(C(F)(F)F)cc2Cl)c(N)c1S(=O)C(F)(F)F` (stereo not drawn), the Potency in the assay with ATS95 was 12.6 µM (active); in the assay on C2A, 8.91 µM (active); with CP191, 6.31 µM (active); with CP194, 15.1 µM (active); with CP201, 13.5 µM (active).

Take `C#C[C@]1(O)CC[C@H]2[C@@H]3CCC4=CC(=O)CCC4=C3C=C[C@@]21CC`: the Potency in the assay with ATS95 is 10 µM (active); in the assay on CP191, 3.16 µM (active). In addition, the Potency entry in the assay with CP192 and with CP211 was “inactive” in each case.

As for `O=C(O)c1nn(Cc2ccc(Cl)cc2Cl)c2ccccc12`, the Potency entry with ATS189, in the assay on ATS95, in the assay on C2A, with CP185, in the assay on CP191 and with CP192 was “inactive” in each case. The Potency result with CP194, with CP201 and in the assay on CP211 was “inactive” in each case.

As to `O=C(CCCN1CCC(n2c(=O)[nH]c3ccccc32)CC1)c1ccc(F)cc1`, the Potency with ATS189 was 1.58 µM (active); with ATS95, 3.16 µM (active); with CP191, 1 µM (active); in the assay with CP203 it was 4.55 µM (active).

Take `CC(Cc1ccccc1)NCc1ccccc1Cl` (stereo not drawn): the Potency result in the assay on C2A, in the assay on CP191, in the assay on CP192, with CP201 and in the assay with CP211 was “inactive” in each case.

`C=CCOC(Cn1ccnc1)c1ccc(Cl)cc1Cl` (stereo not drawn): the Potency with ATS189 was 10 µM (active); in the assay on ATS95, 8.91 µM (active); in the assay on CP194 it was 15.1 µM (active); with CP203, 9.53 µM (active).

For `O=C1NCN(c2ccccc2)C12CCN(CCCOc1ccc(F)cc1)CC2`, the Potency entry in the assay on CP192 and in the assay on CP201 was “inactive” throughout.

Regarding `COP(=O)(OC)OC=C(Cl)Cl`, the Potency result in the assay on ATS189, in the assay with ATS95, in the assay on C2A, in the assay with CP185, in the assay with CP191 and with CP192 was “inactive” in each case. The Potency result in the assay on CP194, with CP201, with CP203 and with CP211 was “inactive” in each case.

`NC(=O)OCCCc1ccccc1`: the Potency entry in the assay on ATS189, in the assay on ATS95, with C2A, with CP185, with CP191 and in the assay on CP192 was “inactive” in each case. The Potency result in the assay on CP194, in the assay with CP201 and with CP211 was “inactive” each time.

With `CN1CCc2cc(Cl)c(O)cc2[C@H]2c3ccccc3CC[C@@H]21`, the Potency result with C2A, with CP192 and in the assay on CP201 was “inactive” throughout.

Regarding `OC(O)C(Cl)(Cl)Cl`, the Potency entry in the assay with ATS189, in the assay on ATS95, with C2A, in the assay with CP185, in the assay on CP192 and in the assay with CP194 was “inactive” throughout. Further, the Potency entry in the assay with CP201, in the assay on CP203 and in the assay on CP211 was “inactive” throughout.

As to `COP(=O)(OC)C(O)C(Cl)(Cl)Cl` (stereo not drawn), the Potency entry in the assay with ATS189, with ATS95, in the assay with C2A, with CP185, in the assay on CP191 and in the assay on CP192 was “inactive” in each case. The Potency result with CP194, in the assay with CP201, with CP203 and with CP211 was “inactive” each time.

As to `CC(C)[N+](C)(CCC(C(N)=O)(c1ccccc1)c1ccccc1)C(C)C`, the Potency result in the assay with ATS189, with ATS95, with C2A, with CP185, in the assay with CP191 and with CP192 was “inactive” throughout. In addition, the Potency entry in the assay with CP194, in the assay on CP201, in the assay on CP203 and in the assay on CP211 was “inactive” throughout.

Regarding `Nc1ccc(N)cc1`, the Potency result in the assay on CP192 is “inactive”.

`CC(C)(O)C(Cl)(Cl)Cl`: the Potency with ATS189 was 3.16 µM (active); in the assay on ATS95, 10 µM (active); with CP191 it was 3.16 µM (active); in the assay on CP203 it was 10.7 µM (active).

Regarding `Clc1ccc(CO/N=C(\Cn2ccnc2)c2ccc(Cl)cc2Cl)c(Cl)c1`, the Potency is 3.98 µM (active) in the assay with ATS189; 6.31 µM (active) with ATS95; 10 µM (active) in the assay on C2A; 10 µM (active) in the assay with CP185; 3.98 µM (active) in the assay on CP191; 16.9 µM (active) in the assay on CP192. Also, the results for the Potency in the assay on CP194 and with CP203 were 10.7 µM (active) and 5.36 µM (active), respectively.

Regarding `CC[C@]1(O)CC[C@H]2[C@@H]3CCC4=CCCC[C@@H]4[C@H]3CC[C@@]21C`, the Potency with C2A was 0.891 µM (active). The Potency entry with CP192, in the assay with CP194, in the assay with CP201, with CP203 and in the assay with CP211 was “inactive” throughout.

With `COc1ccc(C(=O)N2CCCC2=O)cc1`, the Potency result in the assay with ATS189, in the assay with ATS95, with C2A, in the assay with CP185, in the assay on CP191 and in the assay with CP192 was “inactive” in each case. Further, the Potency entry in the assay with CP194, with CP201, in the assay on CP203 and in the assay with CP211 was “inactive” throughout.

Consider `CCN(CC)CCOC(=O)C(C)(c1ccccc1)c1ccccc1`, for which the Potency result in the assay with C2A, with CP192 and in the assay with CP201 was “inactive” in each case. For the same compound, the Potency in the assay on CP203 was 7.57 µM (active).

For the origin of these results see PubChem BioAssay (NCATS).
